Results on 40 compounds are retold here after PubChem BioAssay (EPA / NIEHS).

The AC50 is the concentration giving half of the maximal activity seen.

SMILES strings stand for the structures. Calls of active or inactive are those of the source. The calls were made as follows: active = hit-call score of the fitted dose curve at least 0.9, where 1 is the maximum; inactive = score below 0.9.

The assay deals with Nuclear respiratory factor 1 (Homo sapiens) (UniProt Q16656). Briefly: ATG_NRF1_CIS: Attagene CIS-FACTORIAL HepG2 Assay for human Nuclear Respiratory Factor 1 (NRF1) Orphan Gene (AID 2282987). Particulars: HepG2 NRF1 cis-element reporter, Attagene multiplex; actives raise or lower the signal. The procedure: ATG_CIS is a cell-based, multiplexed-readout assay that uses HepG2, a human liver cell line, with measurements taken at 24 hours after chemical dosing in a 24-well plate.ATG_NRF1_CIS is one of 52 assay component(s) measured or calculated from the ATG_CIS assay. It is designed to make measurements of mRNA induction, a form of inducible reporter, as detected with fluorescence intensity signals by Reverse transcription polymerase chain reaction (RT-PCR) and Capillary electrophoresis technology.Data from the assay component ATG_NRF1_CIS was analyzed into 1 assay endpoint. This assay endpoint, ATG_NRF1_CIS, was analyzed with bidirectional fitting relative to DMSO as the negative control and baseline of activity. Using a type of inducible reporter, measures of mRNA for gain or loss-of-signal activity can be used to understand the reporter gene at the transcription factor-level as they relate to the gene NRF1. Furthermore, this assay endpoint can be referred to as a primary readout, because this assay has produced multiple assay endpoints where this one serves a reporter gene function. To generalize the intended target to other relatable targets, this assay endpoint is annotated to the dna binding intended target family, where the subfamily is nuclear respiratory factors.
Nuclear respiratory factor 1 (Homo sapiens), sequence (Q16656 whole entry, looked up): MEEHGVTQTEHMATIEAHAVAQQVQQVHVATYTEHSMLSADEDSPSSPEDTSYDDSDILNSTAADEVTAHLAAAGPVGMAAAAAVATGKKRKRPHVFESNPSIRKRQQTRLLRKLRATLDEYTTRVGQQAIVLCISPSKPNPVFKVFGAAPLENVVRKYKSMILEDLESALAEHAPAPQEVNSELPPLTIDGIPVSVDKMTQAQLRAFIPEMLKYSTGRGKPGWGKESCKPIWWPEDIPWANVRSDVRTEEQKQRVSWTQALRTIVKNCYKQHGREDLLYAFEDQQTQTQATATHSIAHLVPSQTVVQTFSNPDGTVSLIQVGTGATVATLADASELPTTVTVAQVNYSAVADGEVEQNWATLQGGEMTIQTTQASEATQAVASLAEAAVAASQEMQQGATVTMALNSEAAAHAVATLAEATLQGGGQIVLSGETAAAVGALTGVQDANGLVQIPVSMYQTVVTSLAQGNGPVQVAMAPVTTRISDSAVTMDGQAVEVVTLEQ
Human liver HepG2 cells are transiently transfected with multiple reporter transcription units (MRTUs) in 6-well plates using FuGene 6 reagent (Roche; 3 ml FuGene/1 mg DNA). The MRTU constructs are regulated by a cis-regulating element (promoter). […] A major difference between the CIS and TRANS system is that in CIS activities of endogenous TFs are measured, whereas the TRANS assay evaluates changes in activities of exogenous, chimeric NR-Gal4 proteins. […] At the end of 24 hour incubation, total RNA was isolated using TriZol reagent (Invitrogen). The isolated RNA is then reverse-transcribed using oligo(dT) primer and Mo-MLV reverse transcriptase (Invitrogen) with DNAse I (Ambion) treatment for 30 min. The one-tenth of the produced cDNA was amplified by PCR using Taq DNA polymerase (Invitrogen) and two reporter sequence-specific primers. The PCR products were fluorescently labeled by primer extension with 6-arboxyfluorescein (6-FAM) 5'-labeled reporter sequence-specific primer (2 min at 95 C, 20 s at 68 C and 10 min at 72 C) and these products were digested with 5U of HpaI (New England Biolabs) for 2h at 37 C. The fragments were purified using Qiaquick PCR columns (Qiagen), analyzed on an ABI 3130xL genetic analyzer (Applied Biosystems) with peak positions identified by using a set of X-rhodamine (ROX)-labeled MapMarker1000 molecular weight standards (BioVentures). The raw capillary electrophoresis data was processed using Attagraph software (Attagene).
On to `O=C(/C=C/C=C/c1ccc2c(c1)OCO2)N1CCCCC1`, for which the outcome was inactive.

With `Cc1ccc(N/N=c2\c(=O)cc/c(=N/Nc3ccc(S(=O)(=O)O)cc3)c2=O)c(C)c1`, the result was inactive. Still for that read-out and setting: the same measure for `COc1c2ccoc2cc2oc(=O)ccc12`: “inactive”; for `C=CC(=O)OCCC(=O)O`: “inactive”. For `COC(=O)C1=C(C)NC(C)=C(C(=O)OCC(C)C)C1c1ccccc1[N+](=O)[O-]` (stereo not given), the AC50 was 15.4 µM (active). Regarding `CC(=O)NS(=O)(=O)c1ccc(N)cc1`, the compound was classed as inactive. `CCCCCCCC[N+](C)(CCCCCCCC)CCCCCCCC`: the compound was called inactive.

For the compound `C[Si](C)(CCCN)O[Si](C)(C)CCCN`, the result was inactive. Still for that read-out and setting: the same measure for `O=C1C=CC(=O)O1`: “inactive”. On the same count and under the same terms, the same measure for `O=C(O)CCCCCCCCCC(=O)O`: “inactive”; for `CCCCCCC(O)CO` (stereo not given): “inactive”; for `CCOC(=O)c1ccccc1C(=C1C=C(Br)C(=O)C(Br)=C1)c1cc(Br)c(O)c(Br)c1`: “inactive”. The same measure, in the same setting: the same measure for `CC/C=C\C/C=C\C/C=C\CCCCCCCC(=O)O`: “inactive”; for `C[Si](C)O[Si](C)(C)O[Si](C)(C)O[Si](C)C`: “inactive”. Regarding `CCCCC/C=C\CCC=O`, the result was inactive. As to `O=C1CCCCCN1SSN1CCCCCC1=O`, the outcome was inactive.

`Cc1oncc1C(=O)Nc1ccc(C(F)(F)F)cc1`: the outcome was inactive. On the same count and under the same terms, the entry for `CC1(C)O[C@@H]2C[C@H]3[C@@H]4C[C@H](F)C5=CC(=O)C=C[C@]5(C)[C@@]4(F)[C@@H](O)C[C@]3(C)[C@]2(C(=O)CO)O1` is “inactive”.

Take `C=CC(=O)OCCOC(=O)C=C`: the compound was called inactive. Same read-out and setting: the same measure for `CCN(CCO)c1cccc(C)c1`: “inactive”. On to `CC(=O)CC(N)=O`, for which the compound was called inactive. The same measure, in the same setting: the same measure for `COc1ccc(NC(C)=O)cc1N`: “inactive”; for `OCCc1ccncc1`: “inactive”; for `CCCc1ccc(OC)cc1`: “inactive”. On the same count and under the same terms, the same measure for `C=C(C)C(=O)OCCO`: “inactive”; for `CCCCOCCOC(=O)COc1nc(Cl)c(Cl)cc1Cl`: “inactive”; for `CCCCNc1ccc(NCCCC)c2c1C(=O)c1ccccc1C2=O`: “inactive”.

As for `Cc1cc(C)c(C)c(O)c1`, the result was inactive.

For `Nc1ccc(N=Nc2ccccc2)c(N)n1`, the compound was called inactive. Still for that read-out and setting: the entry for `Nc1ccc(N)c(Cl)c1` is “inactive”; for `CCc1nccnc1C` it is “inactive”; for `Nc1ccc(Cl)cc1Cl` it is “inactive”. Still for that read-out and setting: the entry for `C1CN(SSN2CCOCC2)CCO1` is “inactive”. On the same count and under the same terms, the entry for `O=c1cc(-c2ccccc2)oc2ccccc12` is “inactive”; for `CC(C)c1ccc2c(c1)CC[C@H]1[C@](C)(CN)CCC[C@]21C` it is “inactive”. On to `NC(=O)NNC(N)=O`, for which the compound was classed as inactive. Same read-out and setting: the same measure for `CC(C)CCCC(C)CC=O` (stereo not given): “inactive”. Same read-out and setting: the entry for `C=CCCCCCCCCC(=O)OCCCC` is “inactive”; for `CCOC(=O)Cc1cccc2ccccc12` it is “inactive”.

In the case of `CCCCCCCCC(=O)OCC`, the compound was called inactive.
